Activation and Potency data for 40 molecules are collected here from PubChem BioAssay (NCATS).

“And” between values parts separate entries of the source, which are not always exact repeats. Equal entries are not always repeated. Results filed as inconclusive are left out. Unmarked numbers belong to inactive results. The source made the active and inactive calls. Calls follow the shape of the dose curve; as a rule, active = well fitted activation curve with a large enough effect; inconclusive = small, poorly fitted or top-dose-only effect; inactive = no such curve, though single readings can be large or run the other way.
Potency is read from the fitted curve at half-maximal effect.

The test deals with Cellular tumor antigen p53 (Homo sapiens) (UniProt P04637). Nature of the test: Primary qHTS for small molecule compounds that upregulate eGFP-tagged delta133p53alpha (in N-terminal) cells. (AID 2060322). Also: nearly all actives have a fitted effect of over 75% in size.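 As to Activation: series mostly up to about 56 µM; 0% = DMSO vehicle and 100% = reference activator.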 The settings on record: NCI-H358 eGFP-delta133p53alpha fluorescence, 24 h; activation: active compounds read high. The procedure, abridged: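 NCI-H358 cells pre-induced 24 h with 10 ng/ml doxycycline to express N-terminal eGFP-delta133p53alpha, then dosed 24 h at 37C without doxycycline; fixed, Hoechst-stained, GFP intensity by laser scanning cytometry, normalized to DMSO (0%) and 57.5 uM 5-azacytidine (100%).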
Cellular tumor antigen p53 (Homo sapiens), sequence (P04637 whole entry, looked up): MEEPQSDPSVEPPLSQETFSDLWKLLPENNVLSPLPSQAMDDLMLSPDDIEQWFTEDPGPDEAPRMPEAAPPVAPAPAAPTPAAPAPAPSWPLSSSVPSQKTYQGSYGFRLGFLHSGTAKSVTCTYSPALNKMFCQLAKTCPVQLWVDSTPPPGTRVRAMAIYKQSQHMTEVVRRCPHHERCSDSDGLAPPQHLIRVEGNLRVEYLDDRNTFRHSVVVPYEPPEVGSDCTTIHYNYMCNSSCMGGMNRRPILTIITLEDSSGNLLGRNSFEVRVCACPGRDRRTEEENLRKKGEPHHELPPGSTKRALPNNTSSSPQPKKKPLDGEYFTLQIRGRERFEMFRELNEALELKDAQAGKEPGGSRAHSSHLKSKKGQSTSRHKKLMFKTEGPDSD
A general note: In qHTS, concentration-response curves come from the screen itself.
With `CCOC(=O)N1c2ccc(C(F)(F)F)cc2[C@@H](N(Cc2cc(C(F)(F)F)cc(C(F)(F)F)c2)C(=O)OC)C[C@H]1CC`, the activation was -8.39%.
Same read-out and setting: with `C#CCC(Cc1cnc2nc(N)nc(N)c2n1)c1ccc(C(=O)N[C@@H](CCC(=O)O)C(=O)O)cc1` (stereo not given in full) the figure was -21.3%.
Still for that read-out and setting: with `Cc1c(C(=O)NN2CCCCC2)nn(-c2ccc(Cl)cc2Cl)c1-c1ccc(Cl)cc1` the figure was 8.47% and -3.72%.
The same measure, in the same setting: the result for `CC(=O)Oc1ccccc1C(=O)Nc1ncc([N+](=O)[O-])s1` reads -2.09% and 33.3%; that for `O=C(O)[C@H](O)[C@@H](O)[C@H](O[C@@H]1O[C@H](CO)[C@H](O)[C@H](O)[C@H]1O)[C@H](O)CO`, -12.6%.
On to `O=c1c(O)c(-c2ccc(O)c(O)c2)oc2cc(O)ccc12`, for which the activation was -6.9%.
Turning to `COc1ccc(-c2cc(=O)c3c(O)cc(O)cc3o2)cc1O`, the activation is 29.3%.
On the same count and under the same terms, the result for `CC(=O)SCC(Cc1ccccc1)C(=O)NCC(=O)OCc1ccccc1` (stereo not given) reads 16.6%; that for `CC[C@@]1([C@@H]2O[C@@H]([C@H]3O[C@@](O)(CO)[C@H](C)C[C@H]3C)C[C@H]2C)CC[C@H]([C@]2(C)CC[C@]3(C[C@H](O)[C@@H](C)[C@@H]([C@@H](C)[C@@H](OC)[C@H](C)C(=O)O)O3)O2)O1`, 7.91%.
Same read-out and setting: with `CNC(=O)c1cc(COc2nnc(Nc3ccc(Cl)cc3)c3ccoc23)ccn1` the figure was -2.64%.
Consider `Cc1ccc(C(C)(O)c2nc3ccccc3s2)c(C)c1` (stereo not given), for which the activation is 5.91%.
The same measure, in the same setting: the result for `Oc1cccc(-c2nc(N3CCOCC3)c3oc4ncccc4c3n2)c1` reads 27.8%; that for `O=C(O)Cc1cccc(OCCCN(Cc2cccc(C(F)(F)F)c2Cl)CC(c2ccccc2)c2ccccc2)c1`, 4.75%; that for `C#Cc1cccc(Nc2ncnc3cc(OCCOC)c(OCCO)cc23)c1`, 34%.
Same read-out and setting: the result for `CCn1c(-c2nonc2N)nc2cnc(Oc3cccc(NC(=O)c4ccc(OCCN5CCOCC5)cc4)c3)cc21` reads -20.5%.
Still for that read-out and setting: with `CC1(C)CCC(C)(C)c2cc(NC(=O)c3ccc(C(=O)O)cc3)ccc21` the figure was -13% and 3.42%.
Consider `Cc1[nH]nc2ccc(-c3cncc(OC[C@@H](N)Cc4ccccc4)c3)cc12`, for which the Potency was 21.7 µM (active).
`CCOC(=O)c1ccc(OC(=O)CCCCCN=C(N)N)cc1`: the activation was 31%.
Still for that read-out and setting: the result for `CCCCCCOC(=O)NC(=N)c1ccc(NCc2nc3cc(C(=O)N(CCC(=O)OCC)c4ccccn4)ccc3n2C)cc1` reads -36.8%; that for `C[C@H](NC(=O)[C@@H](O)c1cc(F)cc(F)c1)C(=O)N[C@@H]1C(=O)N(C)c2ccccc2-c2ccccc21`, 10.4%.
Same read-out and setting: the result for `COc1ccc(Nc2cc(-c3cnc(N)nc3)nc(N3CCOCC3)n2)cn1` reads 24.5%; that for `CCc1nc(N)nc(N)c1-c1ccc(Cl)cc1`, -15.9% and -12.3%; that for `C[C@]1(c2nc3c(C(N)=O)cccc3[nH]2)CCCN1`, 53.7%.
For `O=C(Cc1cccc(OC(F)(F)F)c1)Nc1ccc(CCCCc2nnc(NC(=O)Cc3ccccn3)s2)nn1`, the activation is 7.71%.
The same measure, in the same setting: the result for `OC[C@H](Cc1ccccc1)Nc1nc(Oc2ccc3c(c2)CCC3)nc2c1ncn2Cc1ccc(-c2ccccc2)cc1` reads -44.8%; that for `O=C(Nc1ccccc1Br)N[C@@H]1CCN(c2ccc(C(F)(F)F)cn2)C1`, 10.1%.
The same measure, in the same setting: with `C=C1C(=O)OC(CCCCCCCC)C1C(=O)O` (stereo not given) the figure was -0.0763%.
Turning to `O=C1CCc2ccc(OCCCCN3CCN(c4cccc(Cl)c4Cl)CC3)cc2N1`, the activation is -4.19%.
The same measure, in the same setting: with `NC(=O)[C@@H](CCC(F)(F)F)N(Cc1ccc(-c2ncon2)cc1F)S(=O)(=O)c1ccc(Cl)cc1` the figure was 12.6%; with `CCCc1nc2c(C)cc(-c3nc4ccccc4n3C)cc2n1Cc1ccc(-c2ccccc2C(=O)O)cc1`, -6.69% and 11.8%; with `COc1cc2c(cc1Cc1cccc(Cl)c1F)c(=O)c(C(=O)O)cn2[C@H](CO)C(C)C`, -15%.
Still for that read-out and setting: the result for `Cn1c(Nc2ccc(C(F)(F)F)cc2)nc2cc(Oc3ccnc(-c4ncc(C(F)(F)F)[nH]4)c3)ccc21` reads 0.151%.
Same read-out and setting: with `O=c1cc(-c2ccccc2)oc2cc(O)c(O)c(O)c12` the figure was -1.25%; with `NC(=O)N1CCC(CC(=O)N2CCC([C@H]3c4ncc(Br)cc4CCc4cc(Cl)cc(Br)c43)CC2)CC1`, 7.44%.
`C[C@@H]1C[C@H]2[C@@H]3CCC4=CC(=O)C=C[C@]4(C)[C@@]3(Cl)[C@@H](O)C[C@]2(C)[C@@]1(OC(=O)c1ccco1)C(=O)CCl`: the activation is 19.9%.
Regarding `O=P(O)(O)C(O)(Cn1ccnc1)P(=O)(O)O`, the activation is -20.1%.
Same read-out and setting: with `O=c1c(-n2ccnn2)c[nH]n1-c1cc(N2CCOCC2)ncn1` the figure was 44.9%; with `CN1CCC(=C2c3ccccc3CCc3sccc32)CC1`, -15.1% and 66.1%.
For the molecule `CC(C)(C)c1cnc(CSc2cnc(NC(=O)C3CCNCC3)s2)o1`, the Potency was 0.968 µM (active).
For `c1cc(-c2sc(-c3ccncc3)c(-c3ccncc3)c2-c2ccncc2)ccn1`, the activation is 6.76%.
